Source: publication PMC7826789 (International Journal of Molecular Sciences, 2021)

How the values were obtained:
Conditions in all cases: Compound Concentration (nM):1000
AAK1 = system: AAK1
[1] = system: ABL1(E255K)-phosphorylated
[2] = system: ABL1(F317I)-nonphosphorylated
[3] = system: ABL1(F317I)-phosphorylated
[4] = system: ABL1(F317L)-nonphosphorylated
[5] = system: ABL1(F317L)-phosphorylated
[6] = system: ABL1(H396P)-nonphosphorylated
[7] = system: ABL1(H396P)-phosphorylated
[8] = system: ABL1(M351T)-phosphorylated
[9] = system: ABL1(Q252H)-nonphosphorylated
[10] = system: ABL1(Q252H)-phosphorylated
[11] = system: ABL1(T315I)-nonphosphorylated
[12] = system: ABL1(T315I)-phosphorylated
[13] = system: ABL1(Y253F)-phosphorylated
ABL1-nonphosphorylated = system: ABL1-nonphosphorylated
ABL1-phosphorylated = system: ABL1-phosphorylated
ABL2 = system: ABL2
ACVR1B = system: ACVR1B
ACVR1 = system: ACVR1
ACVR2A = system: ACVR2A
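Further: KINOMEscan scanMAX binding as percent activity remaining versus control; lower means stronger binding.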

SMILES	Percent Control (AAK1) [%]	Percent Control [1] [%]	Percent Control [2] [%]	Percent Control [3] [%]	Percent Control [4] [%]	Percent Control [5] [%]	Percent Control [6] [%]	Percent Control [7] [%]	Percent Control [8] [%]	Percent Control [9] [%]	Percent Control [10] [%]	Percent Control [11] [%]	Percent Control [12] [%]	Percent Control [13] [%]	Percent Control (ABL1-nonphosphorylated) [%]	Percent Control (ABL1-phosphorylated) [%]	Percent Control (ABL2) [%]	Percent Control (ACVR1B) [%]	Percent Control (ACVR1) [%]	Percent Control (ACVR2A) [%]
C/C(Nc1ccc(S(N)(=O)=O)cc1)=C1/C(=O)Nc2ccccc21 [GW335962X]	67	82	88	83	100	89	72	91	82	76	96	100	86	89	88	82	100	100	100	100
COc1cc(C=NNc2ncnc3c2cnn3-c2ccccc2)ccc1O [GW513184X]	91	15	92	92	100	91	4.7	26	25	8.4	13	37	35	26	31	23	55	53	22	68
CC1=C(C(=O)Nc2ccc3[nH]ncc3c2)C(c2ccc(Cl)c(Cl)c2)CC(=O)N1 (centres unmarked) [GSK299115A]	73	96	100	72	75	74	79	95	87	75	100	83	90	97	74	94	83	100	95	80
Cl.c1ccc(Cc2nc3ccc(Nc4ncnc5ccccc45)cc3[nH]2)cc1 [GR269666A]	100	100	100	88	100	92	86	100	100	98	100	100	100	100	96	100	100	100	100	100
CCS(=O)(=O)c1ccc(OC)c(Nc2ncc(-c3cccc(OC)c3)o2)c1 [GW580509X]	100	5	90	40	45	6.2	1.4	7.9	6.5	6.8	3.2	100	97	8	16	9.4	26	100	27	100
O=C1Nc2ccc(C(=O)c3ccco3)cc2C1=Cc1cc(Cl)c(O)c(Cl)c1 [GW406108X]	30	68	89	79	100	71	60	87	70	71	88	96	78	83	87	76	100	100	89	92
COc1cc2ncnc(Nc3ccc4c(cnn4Cc4ccccc4)c3)c2cc1OC.Cl [GW282449A]	100	100	100	81	93	60	80	100	100	96	100	100	100	100	90	100	100	100	100	100
NS(=O)(=O)c1ccc(N/N=C2\C(=O)Nc3ccc(C(=O)NCc4ccncc4)cc32)cc1 [GW300657X]	29	79	85	81	92	54	63	82	91	78	72	97	98	82	79	77	100	100	100	100
Cc1cc(O)cc(C)c1/C=C/c1cncc(C(N)=O)c1 [GW435821X]	100	6.8	90	32	37	9	4.9	14	15	7.9	13	100	85	8.8	25	14	47	89	7.3	14
CCn1c(-c2nonc2N)nc2c(C#CC(C)(C)O)nc(OCCNC)cc21.Cl [GSK949675]	100	98	100	100	100	100	85	93	100	100	96	87	100	91	97	78	100	100	100	100
